From PubChem BioAssay (NCATS)
Inconclusive results are not listed. Calls of active or inactive are those of the source. Unless noted, the call rests on the fitted dose curve; in most records, active means well fitted curve in the direction sought with a large enough effect; inconclusive means small, poorly fitted or top-dose-only effect, or another doubt; inactive means no such curve, though single readings can be large; an effect the other way counts as inactive or inconclusive.

Experiments:
[1] = qHTS for differential inhibitors of proliferation of Plasmodium falciparum line 3D7 (AID 1876); further: potency means the concentration at half of the fitted maximal effect
[2] = qHTS for differential inhibitors of proliferation of Plasmodium falciparum line D10 (AID 1877);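 further: parasites grown with compound for 72 h before DNA staining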; further: potency means the concentration at half of the fitted maximal effect
[3] = qHTS for differential inhibitors of proliferation of Plasmodium falciparum line Dd2 (AID 1882); settings: Potency: Plasmodium falciparum Dd2 proliferation inhibition; further: nearly all actives have a fitted effect of over 65% in size; further: potency means the concentration at half of the fitted maximal effect
How it was run: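 Dd2-infected erythrocytes (0.3% parasitemia, 2.5% hematocrit final) incubated with compound 72 h at 37 C, 5% CO2; lysed with saponin/Triton buffer containing SYBR Green I, incubated overnight in the dark, then read by fluorescence (485/535 nm). Normalized to 0.29 uM artemisinin and DMSO.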

[4] = qHTS for differential inhibitors of proliferation of Plasmodium falciparum line HB3 (AID 1886); settings: Potency: Plasmodium falciparum HB3 proliferation inhibition;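 further: parasites grown with compound for 72 h before SYBR Green readout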; further: potency means the concentration at half of the fitted maximal effect
[5] = qHTS Assay for Modulators of Human Peripheral Myelin Protein 22 (PMP22) Expression/Activity (AID 1967; active means well fitted curve in the direction sought with a large enough effect in the signal ratio; the % refers to the signal ratio)
How it was run: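 MSC80 mouse Schwann cells stably carrying Pmp22 promoter–green click beetle luciferase plus EF-alpha–red luciferase control were dosed for 24h at 37 °C. Dual-colour luminescence was filter-overlap corrected; %Activity came from green/red ratio versus untreated cells.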

[6] = target: Ferritin light chain (Equus caballus) (UniProt P02791); assay: qHTS Validation Assay for Identification of Novel General Anesthetics (AID 2323); further: series mostly up to about 77 µM
Chain of Ferritin light chain (Equus caballus) (P02791 2-175 limits assumed): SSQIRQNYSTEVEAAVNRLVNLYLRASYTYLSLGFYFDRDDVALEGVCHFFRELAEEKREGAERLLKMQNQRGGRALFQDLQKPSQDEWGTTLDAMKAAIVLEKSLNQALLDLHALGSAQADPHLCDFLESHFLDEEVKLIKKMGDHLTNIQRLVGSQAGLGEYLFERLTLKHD
How it was run: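 Competitive displacement of profluorescent 1-aminoanthracene (1-AMA, 50% saturated solution in PBS) from 10 uM horse-spleen apoferritin. Compounds incubated 10 min at room temperature; fluorescence read at 380 nm excitation/535 nm emission, normalized to free 1-AMA and complex, fitted with four-parameter Hill equation.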

[7] = target: ATP-dependent DNA helicase Q1 (Homo sapiens) (UniProt P46063); assay: qHTS Validation Assay for Inhibitors of RecQ-Like Dna Helicase 1 (RECQ1) (AID 2353)
Chain of ATP-dependent DNA helicase Q1 (Homo sapiens) (P46063 whole entry, looked up): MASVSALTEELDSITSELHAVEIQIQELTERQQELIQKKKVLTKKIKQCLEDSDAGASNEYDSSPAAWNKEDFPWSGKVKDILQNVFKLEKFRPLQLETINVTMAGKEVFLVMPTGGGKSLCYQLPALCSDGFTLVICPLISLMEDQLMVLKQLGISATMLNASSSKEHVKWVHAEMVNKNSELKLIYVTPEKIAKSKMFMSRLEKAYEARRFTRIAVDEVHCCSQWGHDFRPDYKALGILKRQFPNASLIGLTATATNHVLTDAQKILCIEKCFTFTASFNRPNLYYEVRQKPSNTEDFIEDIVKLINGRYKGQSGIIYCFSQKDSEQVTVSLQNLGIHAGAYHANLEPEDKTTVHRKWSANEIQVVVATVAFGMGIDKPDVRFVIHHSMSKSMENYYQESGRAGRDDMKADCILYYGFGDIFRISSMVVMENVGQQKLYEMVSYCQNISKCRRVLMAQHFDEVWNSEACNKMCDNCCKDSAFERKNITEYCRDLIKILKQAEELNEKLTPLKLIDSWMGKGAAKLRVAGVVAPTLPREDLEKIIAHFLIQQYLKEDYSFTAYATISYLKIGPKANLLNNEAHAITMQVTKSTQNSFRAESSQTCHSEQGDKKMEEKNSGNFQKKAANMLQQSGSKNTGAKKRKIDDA
How it was run: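 50 nM RECQ1T1 preincubated 15 min with compound in Tris pH 8.0 buffer with MgCl2, DTT, Tween-20 and 2.5 ug/ml poly(dI-dC); started with 200 nM TAMRA/BHQ-2 forked duplex and 2 mM ATP. Unwinding read as fluorescence (525/598 nm), two reads 2 h apart.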

[8] = qHTS for differential inhibitors of proliferation of Plasmodium falciparum line GB4 (AID 1816); settings: Potency: Plasmodium falciparum GB4 proliferation inhibition;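 further: parasite growth measured after 72 h incubation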; further: potency means the concentration at half of the fitted maximal effect
[9] = qHTS for differential inhibitors of proliferation of Plasmodium falciparum line W2 (AID 1883); settings: Potency: Plasmodium falciparum W2 proliferation inhibition;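 further: parasites grown with compound for 72 h before lysis and staining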; further: potency means the concentration at half of the fitted maximal effect
[10] = qHTS Assay for Identification of Small Molecule Inducers of Hypoxia Response (AID 2120; active means well fitted curve in the direction sought with a large enough effect in the signal ratio, with a control signal flat, not every such curve was filed as active; the % refers to the signal ratio)
How it was run: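 ME-180 HRE-bla cells plated in Opti-MEM/0.5% dialyzed FBS, rested 4-5 h, then dosed with compound titrations by pin tool. After 17 h at 37 degrees C, CCF4 dye loaded 2.5 h at RT; 460/530 nm ratio gave %Activity and AC50.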

Measured: Potency

C[C@@H]1C(=O)NC2=Nc3cccc(Cl)c3CN21
not listed: [8] | [9] | [10]
inactive: all other assays above

CC(C)NC[C@@H](O)COc1cccc2ccccc12
active: [8] 2.51 µM | [1] 10 µM | [3] 7.94 µM | [9] 2.82 µM | [4] 8.91 µM
inactive: [6] | [7]

Oc1ccc(O)cc1
inactive: [6] | [7]
active: [1] 11.2 µM | [9] 12.6 µM | [4] 12.6 µM

CN1C2CCC1CC(OC(=O)c1c[nH]c3ccccc13)C2 (configuration not stated)
active: [8] 11.2 µM | [1] 10 µM | [2] 11.2 µM | [9] 8.91 µM
inactive: [5] | [6] | [7]

CC(O)C(=O)O (configuration not stated)
inactive: [10]

C1CCc2nnnn2CC1
not listed: [10]
inactive: all other assays above

N[C@@H](Cc1cnc[nH]1)C(=O)O
not listed: [10]
inactive: all other assays above

CCCCCCc1ccc(O)cc1O
inactive: [10]

C[N+]1(CCCCC[N+]2(C)CCCC2)CCCC1
not listed: [5] | [10]
inactive: all other assays above

COC(=O)[C@H]1[C@H]2C[C@H]3c4[nH]c5ccccc5c4CCN3C[C@H]2CC[C@@H]1O
inactive: [1] | [2] | [3] | [4] | [6] | [7]

CC(=O)Oc1ccc(C(c2ccc(OC(C)=O)cc2)c2ccccn2)cc1
inactive: [10]

COc1cc(-c2ccc(=O)[nH]n2)ccc1OC(F)F
not listed: [5] | [10]
inactive: all other assays above

CN=C(NC#N)Nc1ccc(C2=NNC(=O)CC2C)cc1 (configuration not stated)
not listed: [5] | [10]
inactive: all other assays above

CC(=O)O[C@]1(C(C)=O)CC[C@H]2[C@@H]3C[C@H](C)C4=CC(=O)CC[C@]4(C)[C@H]3CC[C@@]21C
inactive: [10]

O=C1CCC(c2ccc(-n3ccnc3)cc2)=NN1
not listed: [10]
inactive: all other assays above

N[C@H](CO)C(=O)O
not listed: [4] | [5] | [10]
inactive: all other assays above

Nc1cc(Cl)c(NC2=NCCN2)c(Cl)c1
not listed: [8] | [9] | [10]
inactive: all other assays above

Nc1ccc(C(=O)O)cc1
inactive: [10]

C=CCc1ccc(O)c(OC)c1
inactive: [10]

COC1=CC(=O)C[C@@H](C)[C@]12Oc1c(Cl)c(OC)cc(OC)c1C2=O
inactive: [10]

CCCn1c(=O)[nH]c(=O)c2[nH]cnc21
not listed: [10]
inactive: all other assays above

CC1(C)CCC(NC(=O)[C@@H](N)CCC(=O)O)CC1
not listed: [10]
inactive: all other assays above

O=C(O)CCCCC(=O)O
inactive: [10]

CNCCC=C1c2ccccc2CCc2ccccc21
active: [8] 5.62 µM | [1] 11.2 µM | [3] 2.82 µM | [9] 2.24 µM | [4] 11.2 µM
inactive: [7]

COc1cc(NS(C)(=O)=O)ccc1Nc1c2ccccc2nc2ccccc12
inactive: [6]
active: [8] 0.891 µM | [1] 0.891 µM | [2] 1.41 µM | [3] 2.51 µM | [9] 1 µM | [4] 1.41 µM

CCC(NC(C)C)C(O)c1ccc(O)c(O)c1 (configuration not stated)
active: [8] 12.6 µM | [1] 12.6 µM | [2] 12.6 µM | [3] 7.08 µM | [9] 8.91 µM | [4] 8.91 µM
inactive: [5] | [6] | [7]

CC(CCc1ccccc1)NCC(O)c1ccc(O)c(C(N)=O)c1 (configuration not stated)
inactive: [5] | [6] | [7]
active: [8] 10 µM | [1] 10 µM | [2] 12.6 µM | [9] 8.91 µM | [4] 12.6 µM

CC(C)COC(=O)OCN1C(=O)CN(CCN2CC(=O)N(COC(=O)OCC(C)C)C(=O)C2)CC1=O
inactive: [8] | [1] | [2] | [3] | [4] | [7]

O=C(O)c1cc2cc(Cc3cccnc3)ccc2o1
not listed: [10]
inactive: all other assays above

CNCCC(Oc1ccccc1C)c1ccccc1 (configuration not stated)
inactive: [2] | [4] | [6] | [7]

O=c1ccc2ccccc2o1
inactive: [10]

C[C@]12CC[C@@H]3c4ccc(O)cc4CC[C@H]3[C@@H]1CC[C@@H]2O
inactive: [3] | [4] | [6] | [7]
